Test results as given in PubChem BioAssay.
Values without a mark were called inactive. Activity calls are given as the source filed them.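 How the source made its calls: active means mean inhibition over 43.08%, the solvent-only control mean plus 3 SD; inactive means the rest.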

What follows are molecules tested against Nuclear receptor coactivator 3 (Homo sapiens) (UniProt Q9Y6Q9) (assay: NCOA3 GAL4-fusion reporter inhibition – cell-based, luminescence, quadruplicate, confirmation (AID 588792;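 further: 0% = DMSO treated cells and 100% = gossypol at 36 µM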)). Conditions: HEK293 GAL4-SRC3 luciferase reporter, at 3.6 µM, hits give high values.
Nuclear receptor coactivator 3 (Homo sapiens), sequence (Q9Y6Q9 whole entry, looked up, the tested form may be a part): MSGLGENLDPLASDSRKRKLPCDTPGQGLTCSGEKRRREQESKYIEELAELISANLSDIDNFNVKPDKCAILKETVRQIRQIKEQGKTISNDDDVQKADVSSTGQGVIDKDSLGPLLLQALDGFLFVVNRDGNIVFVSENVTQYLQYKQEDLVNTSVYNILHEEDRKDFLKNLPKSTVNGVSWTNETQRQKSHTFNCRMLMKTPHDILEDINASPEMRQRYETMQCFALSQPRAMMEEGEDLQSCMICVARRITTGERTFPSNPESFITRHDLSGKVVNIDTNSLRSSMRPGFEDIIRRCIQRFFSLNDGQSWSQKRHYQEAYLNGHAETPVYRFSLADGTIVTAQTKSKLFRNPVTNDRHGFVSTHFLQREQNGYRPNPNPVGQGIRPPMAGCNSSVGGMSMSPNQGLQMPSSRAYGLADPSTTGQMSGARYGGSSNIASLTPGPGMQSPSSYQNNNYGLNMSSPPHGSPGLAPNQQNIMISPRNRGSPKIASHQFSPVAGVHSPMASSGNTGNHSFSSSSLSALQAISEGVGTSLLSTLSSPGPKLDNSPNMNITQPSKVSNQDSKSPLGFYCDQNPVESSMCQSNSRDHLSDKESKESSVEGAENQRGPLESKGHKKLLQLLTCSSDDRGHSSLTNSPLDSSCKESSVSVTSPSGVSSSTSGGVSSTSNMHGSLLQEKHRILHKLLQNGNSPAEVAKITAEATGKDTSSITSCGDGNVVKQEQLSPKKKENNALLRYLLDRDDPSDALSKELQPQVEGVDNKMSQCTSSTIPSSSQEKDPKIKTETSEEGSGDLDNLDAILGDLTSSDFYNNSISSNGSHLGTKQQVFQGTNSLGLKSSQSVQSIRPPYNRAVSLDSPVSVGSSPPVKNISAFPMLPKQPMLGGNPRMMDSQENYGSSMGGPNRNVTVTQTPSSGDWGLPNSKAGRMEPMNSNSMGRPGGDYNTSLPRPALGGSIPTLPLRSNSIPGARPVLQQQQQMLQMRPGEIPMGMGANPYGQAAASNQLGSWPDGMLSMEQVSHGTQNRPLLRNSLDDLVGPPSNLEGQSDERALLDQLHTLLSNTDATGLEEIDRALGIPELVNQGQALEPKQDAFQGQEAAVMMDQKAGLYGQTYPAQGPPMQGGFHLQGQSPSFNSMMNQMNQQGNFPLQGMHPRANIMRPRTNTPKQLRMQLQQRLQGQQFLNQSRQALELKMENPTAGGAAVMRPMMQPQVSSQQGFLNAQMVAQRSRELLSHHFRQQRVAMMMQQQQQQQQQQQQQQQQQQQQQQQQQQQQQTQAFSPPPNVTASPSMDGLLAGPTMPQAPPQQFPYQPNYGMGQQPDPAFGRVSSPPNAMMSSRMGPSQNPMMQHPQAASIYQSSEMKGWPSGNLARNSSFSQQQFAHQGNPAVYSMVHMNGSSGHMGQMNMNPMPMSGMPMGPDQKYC

Structure (SMILES)	inhibition
O=C(N/N=C/c1cc(Br)ccc1O)c1ccncc1	23.8%
CC(C)c1nc(NCCO)c(C#N)c2c1CCCC2	40%
COC(=O)c1cc(N/C(N)=N/c2nc(C)cc(C)n2)cc(C(=O)OC)c1	27.3%
O=C(N/N=C(\c1ccccc1)c1ccccn1)c1ccccc1Cl	35.8%
Fc1ccc(NC(=S)NNc2ncc(C(F)(F)F)cc2Cl)c(F)c1	4.99%
CN(C)c1ccc(CNC(=O)CCNS(=O)(=O)c2cc(Br)cnc2N)cc1	31.5%
CC(C)(C)OC(=O)NCCCC[C@H](NC(=O)c1nc[nH]c1C(=O)N[C@@H](CCCCNC(=O)OC(C)(C)C)C(=O)OC(C)(C)C)C(=O)OC(C)(C)C	-4.98%
O=C(Nc1ccc(Cn2cccn2)cc1)c1ccc(COc2cccc(Br)c2)cc1	1.93%
Cn1c(=N)n(CC(=O)c2ccc(Cl)c(Cl)c2)c2ccccc21	-33.3%
CC1CCN(c2nc3ccc(C(=O)O)cc3s2)CC1	10.7%
COc1ccc(CNc2nn3c(-c4cccc(C(=O)N(C)C)c4)cnc3s2)cc1	50.3% (active)
NC(=O)c1sc2nccc(Nc3ccccc3)c2c1N	70.9% (active)
NNC(=O)c1cnn(Cc2ccccc2)c1N	-5.29%
N=c1c2c(-c3ccccc3)c(-c3ccccc3)n(Cc3ccco3)c2ncn1CCCO	26.8%
C/C(=N\NC(=O)c1nnn(-c2nonc2N)c1-c1ccccc1)c1ccccc1O	49.2% (active)
